This is an account of results in PubChem BioAssay.

Assay [1] can be described thus: liver-stage malaria parasite growth inhibition, primary screen, cell-based, HepG2, luciferase luminescence, HepG2 viability (AID 624349; in the data active = parasite load remaining mostly below about 12%, no sharp cut-off; inactive = mostly above about 10%;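 note: 100% = mean of DMSO negative control wells on the same plate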). Particulars: P. berghei liver stage in HepG2, luciferase luminescence, concentration not given here; parasite load remaining: stronger effect = lower value; viability: measured here: HepG2 viability without parasites.
Assay [2] can be described thus: Cy5 fluorescence interference with SSB-bound oligo, artefact control for HCV NS3 helicase inhibitor project, biochemical, NIH Clinical Collection, E. coli SSB (AID 743268).
The test system of assay [3] is Hepatitis C virus NS3 helicase. Put plainly: HCV NS3 helicase inhibitors, primary screen, biochemical, fluorescence polarization, NIH Clinical Collection (AID 743270). To be noted: NS3 helicase binding to Cy5-dT15 DNA, stronger effect = higher value, concentration not given here. On the technique in general: Fluorescence polarisation rises when a labelled molecule tumbles more slowly, as on binding a larger partner.

The target in assay [4] is Single-stranded DNA-binding protein (Escherichia coli (strain K12)) (UniProt P0AGE0). Put plainly: E. coli SSB displacement from DNA, counter-screen for HCV NS3 helicase inhibitor project, biochemical, fluorescence polarization, NIH Clinical Collection (AID 743271; in the data active = inhibition above about 28%). To be noted: stronger effect = higher value, concentration not given here.
The nature of assay [5]: fluorescence interference in NS3h assay format, artefact control for HCV NS3 helicase inhibitor project, biochemical, NIH Clinical Collection (AID 743272).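 Note: HCV NS3 helicase with a Cy5 labelled single stranded DNA probe.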 Particulars: fluorescence interference counterscreen, stronger effect = lower value. (Counterscreens check selectivity or assay interference.)
Assay [6] deals with Neuropilin-2 / VEGF-C interaction (human). Put plainly: inhibitors of NRP2–VEGF-C binding, biochemical, microplate binding format, z-score (AID 743281). Particulars: microplate NRP2/VEGF-C binding assay; stronger effect = lower value.
Assay [7] can be described thus: stimulators of nuclear beta-catenin in C2C12, primary screen, imaging, WNT3A-conditioned medium, mouse C2C12, NPC library (AID 1117326; in the data active = nuclear beta-catenin stimulation mostly above about 4.2%, no sharp cut-off; inactive = mostly below about 10%). To be noted: stronger effect = higher value.
Assay [8] is described as follows: stimulators of insulin release from INS-1E, primary screen, cell-based, 5 mM glucose, NPC library (AID 1117329;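 active = compound raises insulin release from rat beta cells at 5 mM glucose, no numeric limit stated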). To be noted: rat INS-1E insulin secretion, at 10 µM, stronger effect = higher value.
Assay [9] can be described thus: growth inhibition of GSK3B-pretreated HCT116 cells – cell-based, CellTiter-Glo, 0.2 to 20 µM (AID 1117336;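 active = compounds lowering colon cancer cell viability after pretreatment blocking the GSK3B kinase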). Particulars: HCT116 viability after GSK3B inhibitor, at 20 µM, stronger effect = higher value. For orientation: ATP-based viability assays read luminescence as a measure of living cells.
A short description of assay [10]: inhibition of endothelial tube formation, primary screen, imaging, VEGF stimulated, CD31 staining, tube area, NPC library (AID 1117340;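 active = compound that reduces growth-factor-driven endothelial tube area in a mixed cell culture, no cutoff stated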). Particulars: VEGF-stimulated ADSC/ECFC co-culture, at 10 µM, stronger effect = higher value.
A short description of assay [11]: glucagon-like peptide 1 release enhancers, primary assay, NCI-H716 cell line, NPC library (AID 1117341;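 active = compound raises GLP1 secretion from the human gut endocrine cells, with no numeric limit stated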). Particulars: NCI-H716 cells, at 10 µM, stronger effect = higher value.
A short description of assay [12]: HCT116 colon cancer cell growth inhibition, primary screen, CellTiter-Glo luminescence, NPC library (AID 1117342;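 active = compounds that lower survival of HCT116 colon cancer cells in the luminescence readout, no numeric limit stated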). To be noted: at 20 µM (top of the series).
Assay [13] in a line: CellTiter-Glo luminescent readout of SW480 viability loss, NPC library primary (AID 1117343;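 active = compounds that lower viability of the colon cancer cells in the luminescence readout, with no numeric limit stated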). To be noted: CellTiter-Glo luminescence; at 20 µM (top of the series).
Assay [14] in a line: decreased DLD-1 cellular survival, CellTiter-Glo luminescent readout, NPC compound collection, primary HTS (AID 1117346;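 active = compounds that lower survival of DLD-1 colon cancer cells in the luminescence readout, no cutoff given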). To be noted: DLD-1 viability, CellTiter-Glo luminescence; at 20 µM (top of the series).

Structures are written as SMILES. “And” between values parts separate entries of the source, which are not always exact repeats. Identical values can stand only once. The source made the active and inactive calls. Unless noted, the rule behind the calls is not given here.

Broadly, the viability is a read-out of living cells in per cent, often relative to untreated cells. As a reminder, the inhibition is the change of the read-out against control, counted positive when it falls.

`O=C(c1ccc(F)cc1)C1CCN(CCn2c(=S)[nH]c3ccccc3c2=O)CC1`: the parasite load remaining in assay [1] is 28.9% (inactive). Also, the viability in assay [1] turned out to be 66.9%. Moreover, the results for the fluorescence ratio in assay [2] and in [5] were 1.05 (inactive) and 1.06 (inactive), respectively. For the same compound, the inhibition in [3] was 10.7% (inactive); in assay [4] it was 26.1% (inactive). For the same compound, the z-score in [6] was 0.126 (inactive). In addition, the nuclear beta-catenin stimulation was 2.2% (inactive) in assay [7] (at 10 µM) and -0.2% in assay [7] (stimulation, at 2 µM). Besides, the insulin secretion stimulation in [8] was -1.4% (inactive). The viability decrease in [9] was 63.4% (active). For the same compound, in [10], the tube area decrease is -7.4% (inactive). In addition, the GLP1 secretion stimulation in assay [11] was 3.7% (inactive). Moreover, the inhibition of viability in assay [12] was 69.7% (active). For the same compound, the viability decrease (inhibition) was 69.7% (active) in [13] and 59.8% (active) in [14].

On to `O=c1c(-c2ccccc2)c1-c1ccccc1`, for which the parasite load remaining in assay [1] is 7.97% (inactive). For the same compound, the viability in assay [1] stood at 65.5%. The fluorescence ratio is 0.98 (inactive) in assay [2] and 0.79 (active) in assay [5]. The inhibition was -0.4% (inactive) in assay [3] and 1.44% (inactive) in assay [4]. Moreover, in assay [6], the z-score is -0.326 (inactive). Besides, the nuclear beta-catenin stimulation is 40.6% (active) in assay [7] (at 10 µM) and 22.6% in assay [7] (stimulation, at 2 µM). In assay [8], the insulin secretion stimulation is 0.3% (inactive). Besides, the viability decrease in [9] was 41.9% (inactive). For the same compound, the tube area decrease in assay [10] is 103% (active). In addition, the GLP1 secretion stimulation in assay [11] is -2.9% (inactive). In assay [12], the inhibition of viability was 64.4% (active). For the same compound, the viability decrease (inhibition) was 106% (active) in [13] and 64.3% (active) in [14].

Take `CC(=O)Nc1ccc(CC(=O)O)cc1`: the parasite load remaining in assay [1] was 119% (inactive). For the same compound, the viability in assay [1] was 78.7%. The fluorescence ratio was 1.02 (inactive) in assay [2] and 0.93 (inactive) in assay [5]. The figures for the inhibition in [3] and in assay [4] were 0.4% (inactive) and -2.41% (inactive), respectively. The z-score in assay [6] was -0.00496 (inactive). Also, the nuclear beta-catenin stimulation is -0.2% (inactive) in assay [7] (at 10 µM) and 0.4% in [7] (stimulation, at 2 µM). Further, the insulin secretion stimulation in assay [8] is -2.2% (inactive). Besides, the viability decrease in assay [9] is -4.5% (inactive). Further, in [10], the tube area decrease is 12.1% (inactive). The GLP1 secretion stimulation in assay [11] is 0.9% (inactive). Further, in assay [12], the inhibition of viability is -11% (inactive). The results for the viability decrease (inhibition) in assay [13] and in assay [14] were 16.5% (inactive) and -2.4% (inactive), respectively.

In the case of `CC[N+](C)(CC)CCOC(=O)C(O)(c1ccccc1)C1CCCCC1` (centres undefined), the parasite load remaining in assay [1] was 65.2% (inactive). Moreover, the viability in assay [1] was 67.2%. The fluorescence ratio in [2] was 0.93 (inactive); in assay [5] it was 0.89 (inactive). In addition, the results for the inhibition in [3] and in assay [4] were -3.71% (inactive) and -1.18% (inactive), respectively. For the same compound, the z-score in [6] was -0.249 (inactive). Besides, the nuclear beta-catenin stimulation in assay [7] (at 10 µM) was -1% (inactive); in [7] (stimulation, at 2 µM), 3.2%. Further, the insulin secretion stimulation in assay [8] was -1.5% (inactive). In addition, the viability decrease in assay [9] is -16.6% (inactive). Further, the tube area decrease in [10] is -4.7% (inactive). In [11], the GLP1 secretion stimulation is -3.3% (inactive). In addition, the inhibition of viability in assay [12] is 0.4% (inactive). Besides, the viability decrease (inhibition) was 0.8% (inactive) in assay [13] and -8.3% (inactive) in assay [14].

For `CC(=O)OCC(=O)NCCCOc1cccc(CN2CCCCC2)c1`, the parasite load remaining in assay [1] was 165% (inactive) and 103% (inactive) and 34.4% (inactive). Also, in assay [1], the viability was 104% and 78.4% and 85%. Moreover, the figures for the fluorescence ratio in assay [2] and in [5] were 1.04 (inactive) and 1.02 (inactive), respectively. Moreover, the inhibition is -0.4% (inactive) in [3] and -0.1% (inactive) in assay [4]. For the same compound, the z-score in assay [6] is -0.306 (inactive). In addition, the nuclear beta-catenin stimulation was 1.8% (inactive) in [7] (at 10 µM) and 0.4% in [7] (stimulation, at 2 µM). The insulin secretion stimulation in assay [8] was -0.7% (inactive). Also, the viability decrease in assay [9] is -69.8% (inactive). The tube area decrease in assay [10] is 10.4% (inactive). Moreover, in [11], the GLP1 secretion stimulation is -0.3% (inactive). Besides, in [12], the inhibition of viability was -15.6% (inactive). Also, the viability decrease (inhibition) was 22.9% (inactive) in assay [13] and -31.7% (inactive) in assay [14].

As for `CC(C)(C#N)c1cc(Cn2cncn2)cc(C(C)(C)C#N)c1`, the parasite load remaining in assay [1] is 73.5% (inactive) and 47.4% (inactive). In assay [1], the viability is 67.1% and 158%. Also, the fluorescence ratio in assay [2] is 0.93 (inactive); in assay [5], 0.92 (inactive). Also, the inhibition in assay [3] was -0.22% (inactive); in assay [4], 1.18% (inactive). For the same compound, in assay [6], the z-score was 1.38 (inactive). In addition, the nuclear beta-catenin stimulation in assay [7] (at 10 µM) is 0.3% (inactive); in assay [7] (stimulation, at 2 µM), 1.7%. Moreover, the insulin secretion stimulation in assay [8] is 2.3% (inactive). In addition, the viability decrease in [9] was -0.4% (inactive). Moreover, the tube area decrease in assay [10] was -11.4% (inactive). In addition, in assay [11], the GLP1 secretion stimulation was 2.1% (inactive). Besides, the inhibition of viability in assay [12] is -5.9% (inactive). For the same compound, the viability decrease (inhibition) is 45.5% (inactive) in assay [13] and 0.55% (inactive) in assay [14].

For `CCCc1c(OCCCCc2nn[nH]n2)ccc(C(C)=O)c1O`, in assay [1], the parasite load remaining was 103% (inactive). In addition, in assay [1], the viability came out at 65.9%. Besides, the fluorescence ratio in assay [2] is 1.03 (inactive); in assay [5], 0.98 (inactive). Also, the inhibition was 5.15% (inactive) in [3] and -3.18% (inactive) in assay [4]. The z-score in [6] was 0.174 (inactive). Moreover, the nuclear beta-catenin stimulation is 0.3% (inactive) in assay [7] (at 10 µM) and 1.2% in assay [7] (stimulation, at 2 µM). Also, the insulin secretion stimulation in assay [8] is -0.7% (inactive). For the same compound, in assay [9], the viability decrease is 49.9% (inactive). The tube area decrease in [10] was 15.6% (inactive). Besides, the GLP1 secretion stimulation in [11] was 6.3% (inactive). The inhibition of viability in assay [12] is 54.3% (active). The viability decrease (inhibition) in assay [13] is 29.7% (inactive); in assay [14], 27.7% (inactive).

`CC1(C)S[C@@H]2[C@H](N=CN3CCCCCC3)C(=O)N2[C@H]1C(=O)O`: the parasite load remaining in assay [1] is 101% (inactive). Further, the viability in assay [1] was determined as 79.6%. For the same compound, the fluorescence ratio in [2] is 1.06 (inactive); in [5] it was 1.04 (inactive). Besides, the inhibition in [3] was -1.98% (inactive); in assay [4], -4.72% (inactive). Also, the z-score in [6] was -0.418 (inactive). Moreover, the nuclear beta-catenin stimulation in assay [7] (at 10 µM) is 0.4% (inactive); in assay [7] (stimulation, at 2 µM), 0.8%. The insulin secretion stimulation in assay [8] is -1.6% (inactive). Besides, the viability decrease in assay [9] is -5.75% (inactive). Besides, the tube area decrease in assay [10] is 4.4% (inactive). In [11], the GLP1 secretion stimulation is -0.7% (inactive). Also, the inhibition of viability in assay [12] is 15.1% (inactive). In addition, the figures for the viability decrease (inhibition) in assay [13] and in assay [14] were -20.4% (inactive) and -12.8% (inactive), respectively.

`COc1cc(C)c(Cc2cnc(N)nc2N)cc1OC`: the parasite load remaining in assay [1] was 28% (inactive). Besides, the viability in assay [1] amounted to 73.1%. The fluorescence ratio is 1.02 (inactive) in assay [2] and 0.95 (inactive) in [5]. Besides, the inhibition was 1.98% (inactive) in [3] and 2.21% (inactive) in [4]. The z-score in assay [6] is -0.323 (inactive). For the same compound, the nuclear beta-catenin stimulation in [7] (at 10 µM) was -0.5% (inactive); in assay [7] (stimulation, at 2 µM), 0.4%. Besides, the insulin secretion stimulation in assay [8] was 1.7% (inactive). In addition, the viability decrease in assay [9] was -7.75% (inactive). Further, the tube area decrease in assay [10] is 11.1% (inactive). The GLP1 secretion stimulation in assay [11] was 0.8% (inactive). For the same compound, the inhibition of viability in assay [12] is 6.8% (inactive). In addition, the viability decrease (inhibition) in assay [13] is 11.5% (inactive); in assay [14], -5.75% (inactive).
